From PubChem BioAssay AID720582 (The Scripps Research Institute Molecular Screening Center, 2013)
Hit rate of the full screen: of about 370,000 compounds, about 2,300 (0.62%) were called active.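 Rule for the calls: active = inhibition above a per-campaign cutoff equal to the mean of compounds falling between control-based bounds plus 3 SD (cut at about 20% in these data); inactive = the rest.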 What follows is part of a selection rich in actives, with near analogues and random picks from the rest.

molecular target: Disintegrin and metalloproteinase domain-containing protein 10 (Homo sapiens) (UniProt O14672); experiment: blockers of ADAM10 peptide cleavage – biochemical, QFRET, HTS, primary screen (AID 720582); details: recombinant ADAM10, EDANS/DABCYL FRET peptide cleavage, 3 h; at 7 µM; stronger effect = higher value;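 note: 0% = DMSO wells while the 100% control is not disclosed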
Sequence (O14672 214-748 limits assumed): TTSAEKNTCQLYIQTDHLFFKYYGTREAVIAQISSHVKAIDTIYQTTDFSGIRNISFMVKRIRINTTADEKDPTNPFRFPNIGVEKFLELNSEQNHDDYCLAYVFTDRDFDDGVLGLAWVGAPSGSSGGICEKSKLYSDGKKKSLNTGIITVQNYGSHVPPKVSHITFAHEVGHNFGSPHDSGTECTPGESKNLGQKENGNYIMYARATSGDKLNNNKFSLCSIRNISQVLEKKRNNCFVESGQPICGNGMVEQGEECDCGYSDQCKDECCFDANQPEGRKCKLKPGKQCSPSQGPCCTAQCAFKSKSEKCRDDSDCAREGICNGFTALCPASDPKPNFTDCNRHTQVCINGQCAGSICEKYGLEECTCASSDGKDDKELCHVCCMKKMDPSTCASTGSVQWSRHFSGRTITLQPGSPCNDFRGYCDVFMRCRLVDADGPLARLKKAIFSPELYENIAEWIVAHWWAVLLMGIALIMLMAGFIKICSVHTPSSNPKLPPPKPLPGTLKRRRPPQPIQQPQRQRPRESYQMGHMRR

inhibition, active:
Cc1cc(C)cc(NC(=S)NCCc2c[nH]c3ccccc23)c1 28.5%
C=C(C)COc1ccc(-c2n[nH]c(C)c2-c2ccccc2)c(O)c1 23.7%
O=C(NC(Cc1c[nH]c2ccccc12)C(=O)N/N=C/c1ccc(Br)cc1)c1cccs1 (configuration not stated) 28.1%
CCOc1cc(NC(=O)c2ccccc2C(=O)O)c(OCC)cc1NC(=O)c1ccccc1F 26.7%
COc1cc(C2CC(=O)N3CN(Cc4ccccc4)CSC3=C2C#N)ccc1OCc1ccccc1 (configuration not stated) 27.5%
CCOc1ccc(Nc2oc(Cc3ccccc3)nc2C#N)cc1 23.6%
COc1cccc(CC2(CO)CCCN(Cc3ccc(OC(F)F)cc3)C2)c1 (configuration not stated) 19.9%
COc1ccc(Cl)cc1NC(=O)CN(C)C(=O)CCCc1c[nH]c2ccccc12 56.1%
Cc1ccc(S(=O)(=O)N2CCN(C(=O)COC(=O)c3c(C)cc(C)cc3C)CC2)c(C)c1 23.9%
COc1ccc(C2CC(c3ccccc3)=NN2C(=O)COC(=O)COc2ccccc2)cc1 (configuration not stated) 20.3%
O=C1[C@H]2[C@@H](c3ccc(C(F)(F)F)cc3)N[C@]3(CCCN(Cc4ccc(Br)cc4)C3=O)[C@H]2C(=O)N1Cc1ccccc1 36.9%
CC(C)(C)N1C(=O)[C@H]2[C@@H](c3ccc(Br)cc3)N3C(=O)N(c4cccc(Cl)c4)C(=O)[C@@]3(C)[C@H]2C1=O 33.8%

inhibition, inactive:
C=C1C(C(C)C)N(C)C2=NC(c3ccccc3)CC(=O)N12 (configuration not stated) -17.1%
COc1cc(NC(=O)COC(=O)c2cnc(C)cn2)c(C)cc1[N+](=O)[O-] 2.74%
COC(=O)[C@@]12CCCCC=C1N(CCc1ccc(Cl)cc1)C(=O)[C@H]2CC(=O)NCc1ccc(OC)c(OC)c1 5.19%
COC(=O)C1CN(CC(C)C)CCS(=O)(=O)N1Cc1ccc(C)cc1 (configuration not stated) -14.6%
Cc1ccc(Cn2cc(CN3[C@@H](CC(C)C)COc4ccc(Cl)cc4S3(=O)=O)nn2)cc1 2.6%
O=C(NNC(=O)c1cccc(S(=O)(=O)Nc2ccc(Cl)cc2)c1)c1ccc(=O)[nH]c1 2.04%
CCOC(=O)[C@]12CCCC3=C1N(CCC3)C(=O)[C@@H](CC(=O)NCc1cccs1)C2 -1.3%
CCOC(=O)[C@]12CCCCC/C=C\1N(Cc1ccc(OC)cc1)C(=O)[C@H]2CC(=O)N1CCOCC1 3.26%
N#C/C(=C\c1cccnc1)C(=O)Nc1ccc(SC(F)F)cc1 9.34%
COc1cc(Cl)cc(C2NC(=O)NC(C)=C2C(=O)NCc2ccccc2)c1O (configuration not stated) -4.94%
CCN(CC)c1ccc(/C=N/NC(=O)CNC(=O)c2cccs2)cc1 -246%
COc1cccc(C2=CC(=O)C[C@H](c3ccc(OC)c(OC)c3)C2)c1 1.42%
Oc1oc(-c2ccccc2Br)nc1/C=N/c1ccccn1 -33.4%
CCCNC(=O)C1CC(=O)N(c2ccc(OCc3ccccc3)cc2)C1 (configuration not stated) -1.57%
Cc1ccc(NC(=O)Nc2cc(C)nn2-c2ccccc2)cc1 -2.62%
COc1ccc(N2CCN(CCNS(=O)(=O)c3ccc(Cl)s3)CC2)cc1 0.29%
Cc1ccc(OCc2nc(C#N)c(N3CCCC3)o2)cc1 -0.05%
COc1cccc(Cn2cc(COC(=O)Nc3ccc(F)cc3)nn2)c1 3.55%
COc1ccc(-c2cc(-c3nnc(SCc4ccc([N+](=O)[O-])cc4)n3N)[nH]n2)cc1 0.29%
O=C(CN1CCCc2ccccc21)NCc1ccc(F)cc1 1.16%
Cc1ccc(NC(=S)NNC(=O)CSc2nnc(SCc3ccccc3Cl)s2)cc1 17.8%
CCCn1nnnc1NCc1ccc(OC)cc1 0.98%
COc1ccc(C2Nc3ccccc3C(=O)N2Cc2cccs2)cc1COc1c(C)cccc1C (configuration not stated) -298%
COc1cccc(CSc2nnc(-c3cccnc3)n2Cc2ccccc2)c1 -11.6%
Cc1cccc(OCCNC(=S)NC(=O)c2cccnc2)c1 2.33%
COc1cc(NS(=O)(=O)c2ccc(NC(=S)NC(=O)c3ccccc3)cc2)nc(OC)n1 6.57%
N#Cc1cccc(NC(=O)C2CCCN(C(=O)c3ccc(Cl)cc3)C2)c1 (configuration not stated) -3.16%
CSCCC1NC2(C(=O)Nc3ccc(Cl)cc32)[C@@H]2C(=O)N(C3CCCC3)C(=O)[C@H]12 (some centres not stated) 11.7%
C=CCC[C@H](Cc1ccc(F)cc1)C(=O)OC[C@@H](NC(=O)[C@@H](CC=C)CC(=O)N[C@H](CO)Cc1ccccc1)C(C)(C)C 8.16%
C=C(C)C1CC23C(=O)C4(C(=O)c5ccccc5)C[C@@]5(C)CCC(CC2C1(C)C)(C4=O)C35OC (some centres not stated) -9.26%
COc1ccccc1NS(=O)(=O)c1ccc(C)c(C(=O)NNC(=O)c2csc(N3CCOCC3)n2)c1 8.51%
Cc1ccc(CC(=O)Nc2ccc(S(=O)(=O)N3CCOCC3)cc2)cc1C 9.05%
NC(c1csc(NC(=O)Nc2ccccc2Oc2ccccc2)n1)c1ccccc1Cl (configuration not stated) -3.13%
O=C1c2ccccc2C(=O)N1CCOc1ccc(F)cc1 0.68%
COc1ccc(Cl)cc1NC(=O)c1cccc(N2C(=O)C3CC=CCC3C2=O)c1 (configuration not stated) 3.57%
NS(=O)(=O)c1ccc(NC(=O)COC(=O)C2(c3ccc(F)cc3)CCCC2)cc1 13%
CCCCNC(=O)C[C@@H]1C(=O)N(CCc2ccc(Cl)cc2)C2=CCCC[C@]21C(=O)OCC 1.59%
O=C(CSc1nc2ccccc2s1)N=Nc1c(O)[nH]c2ccccc12 7.8%
COc1ccc(-n2c(SCC(=O)Nc3ccc4cn[nH]c4c3)nnc2-c2cccnc2)cc1 3.52%
CSc1nccc(NC(=O)c2ccc(C(C)(C)C)cc2)n1 10.6%
